Out of some 85,000 compounds screened, about 440 (0.52%) showed an effect of 50% or more. The list comes from a sample in which strong results are over-represented; it also holds similar structures and randomly drawn compounds.
Assay: In vitro enzyme assay to detect hydrolysis of chlorophenol red-beta-D-[…] directly proportional to the number of Toxoplasma stably expressing beta-galactosidase
Assay type: functional, organism-based, Toxoplasma gondii
Set-up: scale not given: in the data most compounds retested in dose-response had high values

| SMILES | Percent Effect (50 µM) | Percent Effect (10 µM) |
| --- | --- | --- |
| COCC(C)(O)C(F)(F)F (stereo not drawn) | 7.186% |  |
| Nc1cc(-c2c[nH]nc2C2CCN(C(=O)C3CCCC3)C2)ccn1 (stereo not drawn) |  | 5.055% |
| COc1ccc(-c2cc(NCCO)nc(N)n2)cc1C | 29.21% |  |
| COCCNS(=O)(=O)c1ccc(CN)cc1 | -7.365% |  |
| CCNc1ncc2c(n1)CN(c1ccc(OC(F)(F)F)cc1)C2=O |  | 64.71% |
| c1coc(CN2CCn3c(CN4CCOCC4)nnc3C2)c1 |  | 4.961% |
| Cn1cc(C(=O)NC2CC(C)(C)OC2(C)C)cn1 (stereo not drawn) | 6.396% |  |
| CN(C)C(=O)C1(N)CCCC1 | 3.679% |  |
| CCn1nc(C)c2nc(C(C)C)nc(NCC(C)C)c21 |  | 49.36% |
| NCCC(=O)N1CCCC(CCc2ccc(F)cc2)C1 (stereo not drawn) | 62.64% |  |
| CC1c2ncc(COc3cccnc3)n2CCN1C(=O)C1=CCCC1.O=C(O)C(F)(F)F (stereo not drawn) |  | 10.52% |
| CCN1C[C@H]2CCN(C(C)=O)CC[C@H]2S1(=O)=O |  | -1.674% |
| Fc1ccc(CN2CCCC2Cn2cncn2)c2ncccc12 (stereo not drawn) |  | -4.806% |
| CNc1nc(C(=O)N[C@@H]2CC[C@@H](N)C2)cs1 | 18.65% |  |
| CS(=O)(=O)C1CCCCN(C(=O)CC2CCSCC2)C1 (stereo not drawn) | -13.3% |  |
| CS(=O)(=O)Nc1ccccc1CNC(=O)c1ccoc1 | 97.49% |  |
| CC(C(=O)N1CCCC1)N1CCN(c2nc[nH]n2)CC1 (stereo not drawn) | 16.6% |  |
| CCc1noc(CC)c1CNC(=O)Nc1cccc([S+](C)[O-])c1 (stereo not drawn) |  | 5.882% |
| CC1CCN(CC(N)=O)CC1 | -12.83% |  |
| CCc1ccc(C(=O)N2CCN(CCS(C)(=O)=O)CC2)o1 |  | -13.13% |
| Cn1nc2c(cc1=O)CN(c1ncnc3ccsc13)CC2 |  | 82.27% |
| O=C(NCCOCCO)c1cn2ccsc2n1 | 19.68% |  |
| CCCc1nc(C)cc(NCCO)n1 | 22.28% |  |
| Nc1nc2c(s1)Cc1ccccc1-2 | -5.547% |  |
| Clc1ccc(CSc2cnn[nH]2)s1 | -14.75% |  |
| CC1(C)CN(c2ccnc3ccccc23)CC[S+]1[O-] (stereo not drawn) | 6.751% |  |

| SMILES | Percent Effect (50 µM) | Percent Effect (10 µM) |
| --- | --- | --- |
| CC(=O)Nc1ncc(S(=O)(=O)Nc2ccc(F)cc2F)s1 |  | -1.674% |
| CN(C)S(=O)(=O)c1ccc(-c2nc(C#N)c(NC3CC3)o2)o1 |  | -1.829% |
| CC(C)c1ccn(C)n1 | 1.261% |  |
| Cc1nn(C)c(C)c1CC(=O)NCCc1ccccn1 | -1.397% |  |
| CCc1cccc(OCC(=O)N2CCCC(n3cncn3)C2)c1 (stereo not drawn) |  | 61.63% |
| CC(=O)C1CN(C(=O)OC(C)(C)C)CCO1 (stereo not drawn) | -6.486% |  |
| Cc1csc(N2CCN(C(=O)c3ccc(C)s3)CC2)n1 |  | -15.38% |
| CN(C)CCC1CN(C(=O)CCc2cccs2)CCO1 (stereo not drawn) | -11.11% |  |
| CC(=O)Nc1ncc(S(=O)(=O)Nc2ccc(C)cc2)s1 |  | 70.91% |
| Cc1nn(-c2ccc(F)cc2)cc1CN | -3.262% |  |
| CCc1ccc(CN2CCCn3c(nc(Cn4ccnc4)cc3=O)C2)o1.O=C(O)C(F)(F)F.O=C(O)C(F)(F)F |  | 1.534% |
| CCOc1ncccc1C(=O)NCC(C)N1CCCC1 (stereo not drawn) | 52.4% |  |
| Cc1ccc(CN(C)C(=O)CN2CCCC(Cn3cncn3)C2)cc1 (stereo not drawn) |  | -19.93% |
| O=C(NCc1ccc2c(c1)OCO2)n1ccnc1 | 96.82% |  |
| CCCN(CCOC)CC(=O)N(C)C | 8.072% |  |
| CNC(=O)c1cccc(NCc2nc(C)cs2)n1 | -1.003% |  |
| CNc1ncc2c(n1)CN(CCc1ccccc1)C2=O |  | -25.26% |
| CCCn1c(N2CCCC(C)C2)nc2c(C)nn(C)c2c1=O (stereo not drawn) |  | 58.79% |
| Cc1cc(C(=O)N(C)Cc2cccs2)nc(N2CCCC2)n1 |  | 6.801% |
| Cc1ccc(C(CCNCCCN(C)C)C2CCOC(C)(C)C2)cc1.O=C(O)C(=O)O (stereo not drawn) |  | 86.28% |
| Cc1cc(C)n(C2CN(CC(=O)N(C)Cc3ccc(C)o3)C2)n1 |  | 1.659% |
| COc1cc(CN)ccc1OCC(N)=O | 19.26% |  |
| COCC1CCCCN1Cc1nc(-c2ccoc2)oc1C (stereo not drawn) |  | 1.217% |
| Cc1[nH]c2ccccc2c1-c1ccnc(N[C@@H](CO)C(C)C)n1 |  | 48.14% |
| CC(C)N1CCC(c2n[nH]cc2-c2ccnc(N)c2)C1 (stereo not drawn) |  | 18.38% |
| CCCOC(C)C(=O)NCCc1noc(CO)n1 (stereo not drawn) | -15.52% |  |

| SMILES | Percent Effect (50 µM) | Percent Effect (10 µM) |
| --- | --- | --- |
| CN(C)C(=O)CNC(CC(F)(F)F)c1ccc(F)cc1 (stereo not drawn) |  | 4.779% |
| NC(=O)CCSc1nc2ncccn2n1 | -6.184% |  |
| Clc1ccccc1C1(c2ccnc(C3CCCC3)n2)CCNCC1 |  | 92.51% |
| NCc1cccc(CN2CCCC2=O)c1 | -4.942% |  |
| O=C(NCCSCc1cccc(Cl)c1)C1CNCCO1 (stereo not drawn) | 4.575% |  |
| O=C(NCC(O)C1CCCCC1)[C@@H](O)c1ccccc1 (stereo partly drawn) | -2.815% |  |
| Cc1cc(NC(=O)NCCN2CCC(C)CC2)n(C)n1 | -15.44% |  |
| CCN(CC)CCCNCC1CCOC(C)(C)C1 (stereo not drawn) |  | 1.68% |
| Cc1cc(N2CCOC(CN(C)CC(N)=O)C2)ccn1 (stereo not drawn) | 2.869% |  |
| CC(C)(C(=O)N1CC[C@@H](O)C1)c1ccccc1 | -3.951% |  |
| COc1c(CNC2(c3noc(C)n3)CCC2)c(C)nn1C.Cl |  | 55.08% |
| Cc1[nH]c2ccccc2c1-c1ccnc(NCCN2CCCCC2)n1 |  | 28.85% |
| CN(CCC#N)C(CCO)c1ccccc1 (stereo not drawn) | 25.8% |  |
| CC(N)c1ccccc1N1CCOCC1 (stereo not drawn) | 0.1688% |  |
| N#CCCCn1ccccc1=O | -0.4771% |  |
| CC(C)(C)c1cc(NC(=O)CN2CCC(O)CC2)on1 | -5.429% |  |
| Fc1ccc(CN2CCCC2Cn2cccn2)c2ncccc12 (stereo not drawn) |  | 4.2% |
| O=C(c1cc(Cl)ccc1O)N1CCOCC1 | 6.297% |  |
| CCS(=O)(=O)N1CCC2(CC1)CN(c1cccnc1)C(=O)CO2.O=C(O)C(F)(F)F |  | -35.87% |
| CCOc1cc(CNCc2ccccn2)ccc1O | 12.08% |  |
| CCn1cc(-c2cc(C(F)(F)F)nc(NC3CCCC3)n2)c(C)n1 |  | 70.55% |
| COc1cc2cc(C(=O)O)n(C)c2c(OC)c1OC |  | -3.347% |
| Cc1[nH]c2ccccc2c1-c1ccnc(N[C@H](CO)CC(C)C)n1 |  | 53.1% |
| COc1cc(-c2cnnc(NCCCOC(C)C)n2)cc(OC)c1OC |  | 4.137% |
| c1cn(C2CCNC2)nn1 (stereo not drawn) | -13.42% |  |
| NC(=O)c1cccc(CN2CCc3c(ncn3C3CC3)C2)c1 |  | 83.44% |
